# In the supplement of paper PMC8728848:
# This excerpt belongs to a sample that is enriched for the strongest signals.
# B1: Loc1 (Escherichia coli) (protein)
# chain: APCALTNVGEQRGTYILKPLSMKGNLTAEKIENTGNIIECTDLQETTNAIKVHFLTQNALKFKVGSRHYIINFPFEYDGKKIELPGKSSYNLEEMLSAINFTIPYSIASVSDSSNTADIFPGTPFPLLFEIEVSSCTGNNTNCNSVRFNYNLNTILQVNLMTHHHHHH
# Tests used:
# Assay in all cases: glycan array binding signal (z-score within array); higher = stronger binding
# Settings in all cases: glycan notation: IUPAC condensed, linker removed
# Fuc(a1-2)Gal = biological target: Fuc(a1-2)Gal
# Procedure, shortened: (§1)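 Arrays were curated from the Consortium for Functional Glycomics database, 3228 in total, and kept only where the protein sequence was available. Binding is expressed as a within-array Z-score. This score was averaged across arrays of the same protein sequence at different concentrations or buffers and across linkers, and negative values can be read as non-binding.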
# [1] = biological target: Fuc(a1-2)Gal(b1-3)GlcNAc(b1-2)Man(a1-3)[Fuc(a1-2)Gal(b1-3)GlcNAc(b1-2)Man(a1-6)]Man(b1-4)GlcNAc(b1-4)GlcNAc
# Procedure, shortened: as §1
# [2] = biological target: Fuc(a1-2)Gal(b1-3)GlcNAc(b1-3)[Neu5Ac(a2-6)Gal(b1-4)GlcNAc(b1-6)]Gal(b1-4)Glc
# Procedure, shortened: as §1
# Fuc(a1-2)Gal(b1-4)Glc = biological target: Fuc(a1-2)Gal(b1-4)Glc
# Procedure, shortened: as §1
# [3] = biological target: Fuc(a1-2)Gal(b1-4)GlcNAc(b1-2)Man
# Procedure, shortened: as §1
# [4] = biological target: Fuc(a1-2)[Gal(a1-3)]Gal(b1-4)GlcNAc
# Procedure, shortened: as §1
# [5] = biological target: Fuc(a1-2)[Gal(a1-3)]Gal(b1-4)GlcNAc(b1-2)Man(a1-3)[Fuc(a1-2)[Gal(a1-3)]Gal(b1-4)GlcNAc(b1-2)Man(a1-6)]Man(b1-4)GlcNAc(b1-4)GlcNAc
# Procedure, shortened: as §1
# [6] = biological target: Fuc(a1-2)[Gal(a1-3)]Gal(b1-4)[Fuc(a1-3)]GlcNAc
# Procedure, shortened: as §1
# [7] = biological target: Fuc(a1-2)[GalNAc(a1-3)]Gal(b1-3)GlcNAc(b1-6)GalNAc
# Procedure, shortened: as §1
# [8] = biological target: Fuc(a1-3)[Gal(b1-4)]GlcNAc(b1-6)GalNAc
# Procedure, shortened: as §1
# [9] = biological target: Gal(a1-3)Gal(b1-3)[Fuc(a1-4)]GlcNAc(b1-2)Man(a1-3)[Gal(a1-3)Gal(b1-3)[Fuc(a1-4)]GlcNAc(b1-2)Man(a1-6)]Man(b1-4)GlcNAc(b1-4)GlcNAc
# Procedure, shortened: as §1
# [10] = biological target: Gal(a1-3)Gal(b1-4)GlcNAc(b1-2)Man
# Procedure, shortened: as §1
# Gal(a1-3)GalNAc = biological target: Gal(a1-3)GalNAc
# Procedure, shortened: as §1
# Gal(b1-2)Gal = biological target: Gal(b1-2)Gal
# Procedure, shortened: as §1
# [11] = biological target: Gal(b1-3)GlcNAc(b1-6)Gal(b1-4)GlcNAc
# Procedure, shortened: as §1
# [12] = biological target: Gal(b1-4)GlcNAc(b1-2)Man(a1-3)[Man(a1-6)]Man(b1-4)GlcNAc(b1-4)GlcNAc
# Procedure, shortened: as §1
# [13] = biological target: Gal(b1-4)GlcNAc(b1-3)Gal(b1-3)GalNAc
# Procedure, shortened: as §1
# [14] = biological target: Gal(b1-4)GlcNAc(b1-3)Gal(b1-4)GlcNAc(b1-2)[Gal(b1-4)GlcNAc(b1-3)Gal(b1-4)GlcNAc(b1-6)]Man(a1-6)[Gal(b1-4)GlcNAc(b1-3)Gal(b1-4)GlcNAc(b1-2)Man(a1-3)]Man(b1-4)GlcNAc(b1-4)[Fuc(a1-6)]GlcNAc
# Procedure, shortened: as §1
# [15] = biological target: Gal(b1-4)GlcNAc(b1-3)Gal(b1-4)GlcNAc(b1-3)Gal(b1-4)GlcNAc(b1-3)Gal(b1-4)GlcNAc(b1-2)Man(a1-3)[Gal(b1-4)GlcNAc(b1-3)Gal(b1-4)GlcNAc(b1-3)Gal(b1-4)GlcNAc(b1-3)Gal(b1-4)GlcNAc(b1-2)Man(a1-6)]Man(b1-4)GlcNAc(b1-4)[Fuc(a1-6)]GlcNAc
# Procedure, shortened: as §1
# [16] = biological target: Gal(b1-4)GlcNAc(b1-3)Gal(b1-4)GlcNAc(b1-3)Gal(b1-4)GlcNAc(b1-3)Gal(b1-4)GlcNAc(b1-3)Gal(b1-4)GlcNAc(b1-2)Man(a1-3)[Gal(b1-4)GlcNAc(b1-3)Gal(b1-4)GlcNAc(b1-3)Gal(b1-4)GlcNAc(b1-3)Gal(b1-4)GlcNAc(b1-3)Gal(b1-4)GlcNAc(b1-2)Man(a1-6)]Man(b1-4)GlcNAc(b1-4)[Fuc(a1-6)]GlcNAc
# Procedure, shortened: as §1
# [17] = biological target: Gal(b1-4)GlcNAc(b1-3)[GlcNAc(b1-6)]Gal(b1-4)GlcNAc
# Procedure, shortened: as §1
# Gal6S(b1-4)Glc6S = biological target: Gal6S(b1-4)Glc6S
# Procedure, shortened: as §1
# [18] = biological target: GalNAc(b1-4)GlcNAc(b1-3)GalNAc(b1-4)GlcNAc
# Procedure, shortened: as §1
# [19] = biological target: GlcNAc(a1-3)Gal(b1-4)GlcNAc
# Procedure, shortened: as §1
# [20] = biological target: GlcNAc(a1-6)Gal(b1-4)GlcNAc
# Procedure, shortened: as §1
# [21] = biological target: GlcNAc(b1-2)[GlcNAc(b1-6)]Man(a1-6)[GlcNAc(b1-2)Man(a1-3)]Man(b1-4)GlcNAc(b1-4)GlcNAc
# Procedure, shortened: as §1
# [22] = biological target: GlcNAc(b1-3)Gal(b1-4)GlcNAc(b1-2)Man(a1-3)[GlcNAc(b1-3)Gal(b1-4)GlcNAc(b1-2)Man(a1-6)]Man(b1-4)GlcNAc(b1-4)[Fuc(a1-6)]GlcNAc
# Procedure, shortened: as §1
# GlcNAc(b1-3)GalNAc = biological target: GlcNAc(b1-3)GalNAc
# Procedure, shortened: as §1
# [23] = biological target: Kdn(a2-3)Gal(b1-4)[Fuc(a1-3)]GlcNAc
# Procedure, shortened: as §1
# [24] = biological target: Neu5Ac(a2-3)Gal(b1-3)GlcNAc
# Procedure, shortened: as §1
# [25] = biological target: Neu5Ac(a2-3)Gal(b1-3)GlcNAc(b1-2)Man
# Procedure, shortened: as §1
# [26] = biological target: Neu5Ac(a2-3)Gal(b1-4)GlcNAc(b1-2)[Neu5Ac(a2-3)Gal(b1-4)GlcNAc(b1-6)]Man(a1-6)[Neu5Ac(a2-3)Gal(b1-4)GlcNAc(b1-2)Man(a1-3)][GlcNAc(b1-4)]Man(b1-4)GlcNAc(b1-4)GlcNAc
# Procedure, shortened: as §1
# [27] = biological target: Neu5Ac(a2-3)Gal(b1-4)GlcNAc(b1-3)Gal(b1-4)GlcNAc(b1-3)Gal(b1-4)GlcNAc(b1-2)Man(a1-3)[Neu5Ac(a2-3)Gal(b1-4)GlcNAc(b1-3)Gal(b1-4)GlcNAc(b1-3)Gal(b1-4)GlcNAc(b1-2)Man(a1-6)]GalNAc
# Procedure, shortened: as §1
# [28] = biological target: Neu5Ac(a2-3)Gal(b1-4)[Fuc(a1-3)]GlcNAc6S
# Procedure, shortened: as §1
# [29] = biological target: Neu5Ac(a2-6)Gal(b1-4)GlcNAc(b1-2)Man(a1-3)[Neu5Ac(a2-3)Gal(b1-4)GlcNAc(b1-2)Man(a1-6)]Man(b1-4)GlcNAc(b1-4)GlcNAc
# Procedure, shortened: as §1
# Neu5Ac(a2-8)Neu5Ac = biological target: Neu5Ac(a2-8)Neu5Ac
# Procedure, shortened: as §1
# [30] = biological target: Neu5Ac(a2-8)Neu5Ac(a2-3)Gal(b1-4)Glc
# Procedure, shortened: as §1
# Neu5Ac(b2-6)GalNAc = biological target: Neu5Ac(b2-6)GalNAc
# Procedure, shortened: as §1
# Neu5Gc(a2-6)GalNAc = biological target: Neu5Gc(a2-6)GalNAc
# Procedure, shortened: as §1
binder,measurement,setting,value
B1,glycan array binding signal (z-score),Fuc(a1-2)Gal,0.363
same,glycan array binding signal (z-score),[1],-1.09
same,glycan array binding signal (z-score),[2],-0.102
same,glycan array binding signal (z-score),Fuc(a1-2)Gal(b1-4)Glc,-0.622
same,glycan array binding signal (z-score),[3],-0.607
same,glycan array binding signal (z-score),[4],2
same,glycan array binding signal (z-score),[5],1.97
same,glycan array binding signal (z-score),[6],-0.548
same,glycan array binding signal (z-score),[7],-0.51
same,glycan array binding signal (z-score),[8],3.45
same,glycan array binding signal (z-score),[9],-0.81
same,glycan array binding signal (z-score),[10],0.198
same,glycan array binding signal (z-score),Gal(a1-3)GalNAc,7.25
same,glycan array binding signal (z-score),Gal(b1-2)Gal,1.18
same,glycan array binding signal (z-score),[11],0.216
same,glycan array binding signal (z-score),[12],-0.747
same,glycan array binding signal (z-score),[13],0.355
same,glycan array binding signal (z-score),[14],2.29
same,glycan array binding signal (z-score),[15],2.43
same,glycan array binding signal (z-score),[16],1.98
same,glycan array binding signal (z-score),[17],-0.48
same,glycan array binding signal (z-score),Gal6S(b1-4)Glc6S,0.298
same,glycan array binding signal (z-score),[18],0.68
same,glycan array binding signal (z-score),[19],-0.527
same,glycan array binding signal (z-score),[20],2.41
same,glycan array binding signal (z-score),[21],3.01
same,glycan array binding signal (z-score),[22],0.259
same,glycan array binding signal (z-score),GlcNAc(b1-3)GalNAc,-0.454
same,glycan array binding signal (z-score),[23],-0.405
same,glycan array binding signal (z-score),[24],-0.838
same,glycan array binding signal (z-score),[25],-0.478
same,glycan array binding signal (z-score),[26],-0.322
same,glycan array binding signal (z-score),[27],2.75
same,glycan array binding signal (z-score),[28],0.57
same,glycan array binding signal (z-score),[29],0.21
same,glycan array binding signal (z-score),Neu5Ac(a2-8)Neu5Ac,0.04
same,glycan array binding signal (z-score),[30],8.5
same,glycan array binding signal (z-score),Neu5Ac(b2-6)GalNAc,-0.643
same,glycan array binding signal (z-score),Neu5Gc(a2-6)GalNAc,0.381
